As usually defined, the inhibition is the change of the read-out against control, counted positive when it falls.

The nature of assay [1]: compounds altering viability of human ES cells (AID 493140; call rule not given here;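 note: cells exposed to compounds for four days before counting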). The settings on record: human embryonic stem cell survival screen; stronger effect = higher value.
The nature of assay [2]: viability loss with induced miR-34 in A549 – imaging, A549 dox-inducible miR-34, nuclei and caspase counts, primary screen (AID 1347080). As to conditions: A549 miR-34 inducible, Hoechst nuclei count, 48 h.
A short description of assay [3]: chitosan synthesis blockers in C. neoformans – flow cytometry, Cibacron Brilliant Red staining (AID 1347148; call rule not given here;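 note: compound exposure lasted three days at 37 degrees C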). The settings on record: Cryptococcus neoformans chitosan, stronger effect = lower value; at 10 µM unless noted. For orientation: A flow cytometer gives signals particle by particle.
A short description of assay [4]: compounds altering circadian rhythm period length – cell-based, LOPAC library, luminescence reporter (AID 2774; call rule not given here;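 note: values are relative to mean of DMSO wells on each plate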). The settings on record: circadian reporter cells, at 7 µM, actives lie on both sides.
Assay [5] deals with Hepatitis C virus NS3 helicase. Briefly: blockers of NS3h binding to ssDNA – biochemical, fluorescence polarization, LOPAC1280 library, primary screen (AID 687035; in the data active = inhibition above about 37%). The settings on record: Purified HCV NS3 helicase, Cy5-dT15 ssDNA binding fluorescence polarization; stronger effect = higher value; concentration not given here. A general note: In fluorescence polarisation assays a small probe gives low polarisation when free and higher when bound to something large.

The nature of assay [6]: compounds altering Cy5-DNA-NS3h complex signal – biochemical, LOPAC1280, artefact control for HCV NS3 helicase inhibitor project (AID 687037; call rule not given here). The settings on record: Cy5-DNA-NS3h complex fluorescence interference counterscreen. (In general: A counterscreen serves to expose hits that act by an unwanted route or on another target.)
Assay [7] in a line: blockers of cellular phospholipid synthesis – cell-based, LOPAC library, screen 4, primary screen (AID 1347384; call rule not given here). The settings on record: animal cells, phospholipid biosynthesis inhibition screen; at 10 µM.
Assay [8] can be described thus: galactose survival enhancers in mitochondrial complex I cybrids – cell-based, galactose medium, ATP luminescence, primary screen (AID 1645843;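 active = z-score of at least 1.8 in each of two replicates, scored against plate mean and spread of sample wells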;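 note: positive z means more ATP and so rescue of galactose-driven cybrid death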). As to conditions: complex I mutant cybrid cells, 72 h, stronger effect = higher value.
Assay [9] is described as follows: MELAS cybrid and Rieske KO viability enhancers – cell-based, MELAS cybrids, Rieske KO mouse fibroblasts, CellTiter-Glo, primary screen (AID 1508586;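 active = mean z-score across replicates of 1.96 or higher in either the MELAS or the Rieske mutant cell line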;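 note: z relative to plate mean and SD of compound and empty wells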). The settings on record: low glucose.
[10] abbreviates: measured here: relative caspase fold change +Dox/-Dox.
Setting [11] is: measured here: total cells with miR-34 induction, stronger effect = lower value.
Where [12] appears, read: measured here: total cells without miR-34 induction.
[13] abbreviates: MELAS cybrid survival, CellTiter-Glo 48 h, stronger effect = higher value.
Setting [14] is: Rieske KO mouse fibroblast survival, CellTiter-Glo 72 h.
Setting [15] is: stronger effect = lower value, cell number ratio, induced over uninduced.

Each structure is given as a SMILES string. Several values for one entry are separate records, joined by “and”; a condition that tells them apart may be missing. Equal entries are not always repeated. Activity calls are given as the source filed them.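 Rule for the calls, unless noted: active = compounds whose cell count with miR-34 switched on is under 0.7 times the count with it off; inactive = the rest.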

As for `CCCCC/C=C\C[C@@H](/C=C/C=C\C/C=C\CCCC(=O)O)OO`, the survival in assay [1] is 111 (inactive). In addition, the fold change in assay [2] (stronger effect = lower value) is 0.888 (inactive); in assay [2] (setting [10]), 1.25. Further, the results for the cell count in assay [2] (setting [11]) and in assay [2] (setting [12]) were 5520 and 6220, respectively. The fold fluorescence in assay [3] was 6.04 [at 1 µM] (inactive).

With `CCCCC/C=C\C/C=C\C/C=C\C/C=C\CCCC(N)=O`, the survival in [1] was 110 (inactive). In addition, the fold change in [2] (stronger effect = lower value) was 1.05 (inactive) and 1.02 (inactive); in assay [2] (setting [10]), 1.34 and 1.46. Also, the cell count is 6020 and 5980 in assay [2] (setting [11]); 5750 and 5890 in assay [2] (setting [12]). Further, the fold fluorescence in [3] is 4.13 (inactive).

Consider `C=CCN1C[C@@H](C)N([C@H](c2ccc(C(=O)N(CC)CC)cc2)c2cccc(OC)c2)C[C@@H]1C`, for which the period change in [4] was 0 h (inactive). Moreover, in assay [5], the inhibition is -3% (inactive). In assay [6], the fluorescence ratio (interference) is 1 (inactive). In addition, the fold change is 1.1 (inactive) in assay [2] (stronger effect = lower value) and 1.18 in assay [2] (setting [10]). The cell count in assay [2] (setting [11]) turned out to be 8780; in assay [2] (setting [12]), 7950. Moreover, in [7], the call was inactive. The z-score in assay [8] is -0.39 (inactive).

Regarding `CCCCCCCCCCCCCCCCOC[C@@H](COP(=O)([O-])OCC[N+](C)(C)C)OC(C)=O`, in assay [1], the survival was 78.6 (inactive). The fold change was 0.883 (inactive) in assay [2] (stronger effect = lower value) and 0.996 in assay [2] (setting [10]). Besides, the cell count in assay [2] (setting [11]) is 4960; in [2] (setting [12]) it was 5620. The fold fluorescence in assay [3] was 4.51 (inactive) and 4.92 (inactive).

As to `Cc1sc2c(c1C)C(c1ccc(Cl)cc1)=NC(CC(=O)OC(C)(C)C)c1nnc(C)n1-2` (centres undefined), the fold change in [2] (stronger effect = lower value) was 0.954 (inactive); in [2] (setting [10]), 0.485. Besides, the cell count in assay [2] (setting [11]) was 5260; in assay [2] (setting [12]), 5520. Besides, the z-score in assay [9] (setting [13]) was 0.154 (inactive); in assay [9] (setting [14]), -3.85.

Consider `CC(C)[C@@]12OC1C1O[C@]13[C@]1(OC1C[C@@H]1C4=C(CC[C@@]13C)C(=O)OC4)C2O` (some centres undefined), for which the fold change was 0.989 (inactive) in assay [2] (setting [15]) and 0.482 in assay [2] (setting [10]). Further, the values for the cell count in [2] (setting [11]) and in assay [2] (setting [12]) were 1650 and 1670, respectively. Also, the values for the z-score in assay [9] (setting [13]) and in assay [9] (setting [14]) were 1.17 (inactive) and -0.457, respectively.

Turning to `CN1CCCCC1Cn1cc(C(=O)c2cc([N+](=O)[O-])ccc2I)c2ccccc21` (centres undefined), the fold change in assay [2] (stronger effect = lower value) is 0.887 (inactive) and 1.03 (inactive); in assay [2] (setting [10]), 0.479 and 0.87. Also, the cell count in [2] (setting [11]) is 5220 and 6710; in assay [2] (setting [12]) it was 5890 and 6500. The z-score is 0.0965 (inactive) in assay [9] (setting [13]) and -0.371 in assay [9] (setting [14]).

As for `CC=C(C)C(=O)NC(c1ccccc1)C(O)C(=O)OC1C[C@@]2(O)C(OC(=O)c3ccccc3)[C@@H]3[C@]4(OC(C)=O)COC4CC(O)[C@@]3(C)C(=O)C(OC(C)=O)C(=C1C)C2(C)C` (some centres undefined), the fold change in assay [2] (setting [15]) was 1.27 (inactive); in assay [2] (setting [10]) it was 0.457. Besides, the results for the cell count in assay [2] (setting [11]) and in assay [2] (setting [12]) were 1460 and 1150, respectively. Besides, the z-score in assay [9] (setting [13]) is 1.29 (inactive); in assay [9] (setting [14]) it was 0.0967.

Regarding `O=c1[nH]c2ccc(Cl)cc2c(NC2CN3CCC2CC3)c1-c1nc2ccccc2[nH]1` (centres undefined), the fold change in assay [2] (setting [15]) was 0.941 (inactive); in [2] (setting [10]), 1.09. For the same compound, the cell count in assay [2] (setting [11]) amounted to 1120; in assay [2] (setting [12]), 1200. Besides, the z-score is 1.28 (inactive) in assay [9] (setting [13]) and -3.49 in assay [9] (setting [14]).

For `CC(=O)O[C@@]12CO[C@@H]1CC(O)[C@@]1(C)C(=O)C(O)C3=C(C)C(O)C[C@@](O)(C(OC(=O)c4ccccc4)[C@H]21)C3(C)C` (some centres undefined), the fold change in assay [2] (setting [15]) was 1 (inactive); in [2] (setting [10]), 0.634. For the same compound, the cell count in assay [2] (setting [11]) and in assay [2] (setting [12]) was 6370 in each case. The z-score was -0.382 (inactive) in assay [9] (setting [13]) and 1.02 in [9] (setting [14]).

As to `CN1CCN(c2nc3ccccc3nc2Cl)CC1`, the fold change in [2] (setting [15]) was 0.946 (inactive); in assay [2] (setting [10]), 0.445. Also, the cell count was determined as 7800 in assay [2] (setting [11]) and 8250 in [2] (setting [12]). In addition, the z-score in [9] (setting [13]) is -0.222 (inactive); in assay [9] (setting [14]), -0.11.
